In PubChem BioAssay (NCI) one finds growth data, which are given here for 38 compounds.

The structures appear in SMILES notation. This is part of a sample that, as a whole, favours compounds with a hit. Of some 83,000 tested, about 20% had one in any assay.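 Step 1: grow cells in 96-well plates. Step 2: add test compound at a single concentration. Step 3: incubate 48 h. Step 4: record percent growth.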 A number with no mark means an inactive call. Activity calls are given as the source filed them. Rule for the calls: active = growth percent below 10; inactive = the rest.

The test system of the test is A549/ATCC NSCLC. As to the kind of experiment: NCI-60 one-dose screen, 48 h (100 = growth as untreated, 0 = no growth, -100 = all killed). The following applies: 10 µM unless noted.
In the case of `COc1ccc(-c2cc(NC(=O)Nc3ccc4ncsc4c3)no2)cc1`, the growth was 103%.
Next, `O=[N+]([O-])c1ccccc1/C=N\NC(=S)N/N=C/c1ccccc1[N+](=O)[O-]`: 74.8%; `O=C1c2cc3c(cc2-c2c1c1ccc(F)cc1c(=O)n2C[C@H](O)[C@H](O)[C@H](O)CO)OCO3`: -45.1% (active).
The figure for `Cc1ccc2c(C(C[N+](=O)[O-])c3ccccc3F)c(-c3ccccc3)[nH]c2c1` (stereo not drawn) is 35.2%; for `COc1ccc(CCNc2nc(SC)nc(-c3cccc([N+](=O)[O-])c3)c2C#N)cc1OC` it is 82.2%; for `O=C(CCN1C(=O)/C(=C/c2ccc(Cl)cc2)SC1=S)NCCCN1CCOCC1` it is 102%.
The figure for `Cc1nn(-c2cc(=O)[nH]c3ccc(Cl)cc23)c(N)c1C#N` is 108%.
Turning to `COC[C@H](C)n1c(C2CCOCC2)nc2cnc3cc(-c4c(C)noc4C)c(OC)cc3c21`, the growth is 45.6%.
The figure for `COc1cc(C(=O)Oc2ccccc2OC(=O)c2cc(OC)c(OC)c(OC)c2)cc(OC)c1OC` is 85.3%.
The figure for `COc1ccc(/C=C\c2cc(OC)c(OC)c(OC)c2)cc1OCC(=O)Nc1ccc2nc(C)sc2c1` is 30.5%; for `COc1cc2c(cc1O)CC[C@@H]1[C@@H]2CC[C@]2(C)[C@@H](OCCCN(C)C)CC[C@@H]12` it is -33.7% (active).
The figure for `CC(=O)Oc1ccc(Cl)cc1CN(C(C)=O)C1CCCCC1` is 106%; for `O=C(/C=C/c1cccc([N+](=O)[O-])c1)c1ccc(O)c(CN2CCN(c3cc4c(cc3F)c(=O)c(C(=O)O)cn4C3CC3)CC2)c1` it is 32.2%; for `O=C1c2cc3c(cc2-c2c1c1ccc(Cl)cc1c(=O)n2CCCN1CCOCC1)OCO3` it is 48.7%.
`COc1ccc(-n2nc(C)c3c(Oc4ccc(NC(=O)Nc5c(Cl)cccc5Cl)cc4)ncnc32)cc1`: the growth was 103%.
The figure for `CCOc1cc2c(cc1OCC)C(c1cc(OC)c(O)cc1Cl)NCC2` (stereo not drawn) is 88.6%; for `COC(=O)c1ccc(NC(=O)c2ccc(-c3cccc([N+](=O)[O-])c3)o2)cc1` it is 108%; for `COc1ccc(-c2cc(-c3ccc(Nc4ccnc5cc(Cl)ccc45)cc3)nc(N3CCOCC3)n2)cc1` it is 12.3%.
Take `O=C(COc1cccc(/C=C2\CSc3ccccc3C2=O)c1)Nc1nccs1`: the growth is 95.1%.
The figure for `N#C/C(=C\c1ccc(-c2ccc(Cl)c(Cl)c2)o1)c1nc(-c2ccco2)cs1` is 113%.
Next, `CN(C)c1ccc(N=Nc2ccc(Br)cn2)c(O)c1`: 10.3%.
The figure for `C#CCOc1ccc2ncnc(Nc3cccc(CNC(=O)CCl)c3)c2c1` is 53.3% [8.25 µM]; for `Cn1cc(-c2nonc2-c2c[nH]c3ccccc23)c2cccnc21` it is 36.2%.
For the compound `O=CNc1ccc2c(c1)Cc1cccc(NC=O)c1-2`, the growth was 85.6%.
The figure for `Cn1c(O)c(N=NC(=O)c2cc(-c3ccccc3)on2)c2ccccc21` is 108%; for `CC1=C/C(=C(\c2ccc(N(C)C)cc2)c2ccc([N+](C)(C)C)cc2)C=CC1=[N+](C)C` it is 29.2%.
Next, `COc1cc2c(cc1-c1c(C)noc1C)ncc1nc(C3CCCC3)n([C@H](C)COC(F)F)c12`: 31.6%; `Clc1ccc2c(NCCNc3nc(N4CCCCC4)nc4ccccc34)ccnc2c1`: 0.13% (active).
Next, `COc1ccc2[nH]cc(-c3noc(C(=O)c4cn(C)c5ccc(F)cc45)n3)c2c1`: 105%; `O=c1cc(CSc2nnc(-c3ccc(F)cc3)o2)c2ccc3ccccc3c2o1`: 85.5%.
In the case of `O=C1Nc2ccc(Br)cc2C12Oc1ccccc1C1CC(c3ccc(F)cc3)=NN12` (stereo not drawn), the growth was 91%.
The figure for `FC(F)(F)c1ccc(-c2cn3nc(-c4c[nH]c5ccc(Br)cc45)sc3n2)cc1` is 99%.
Take `COc1cc(/C=C/c2cc(/C=C/c3ccc(O)c(OC)c3)n(-c3c(Cl)cccc3Cl)c(=O)n2)ccc1O`: the growth is 44.1%.
Next, `C=CCSSc1ncnc2c1ncn2C1OC(CO)C(O)C1O` (stereo not drawn): 79.7%.
Next, `O=Nc1c(O)c(Cl)cc2ccccc12`: 93%.
Next, `Cc1cc2nc3[nH]c4ccccc4c3nc2cc1C`: 87.2%; `COc1cc(-c2nn(C)nc2-c2cc3ccccc3s2)cc(OC)c1OC`: 23.3%; `CC(=O)OCCC/C(=C/c1cc2ccccc2c2ccccc12)[N+](=O)[O-]`: -94.6% (active).
